In PubChem BioAssay AID652251 (National Center for Advancing Translational Sciences (NCATS), 2013) one finds Potency data, which are given here for one compound.

The structures appear in SMILES notation. Active and inactive are the calls of the source.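 How the source made its calls: active means lowers cyclin D1 in cells by half at 5 µM or less; inconclusive means half-effect dose above 5 µM but under 10 µM; inactive means half-effect dose of 10 µM or more.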

A short description of the assay: qHTS for Inhibitors of Ubiquitin-specific Protease USP2a Using CHOP2 as the Reporter: Cyclin D1 Western Blot. Conditions: HCT116 cyclin D1 western blot. From the text: Homeostasis of cellular proteins is maintained through a combination of synthesis and degradation. The pathway that accounts for the majority of protein degradation is the ubiquitin-proteasomal pathway. Ubiquitin (Ub) is highly conserved in all cells and the generation of a multi-Ub chain typically targets proteins for degradation by the proteasome. However, ubiquitination is highly reversible and dynamic. Deubiquitination, the reverse process, is catalyzed through the action of enzymes referred to as isopeptidases or deubiquitinating enzymes (DUBs). This group of enzymes is collectively responsible for maintaining adequate pools of free ubiquitin and regulating the ubiquitination status of cellular proteins. The class of DUBs referred to as the ubiquitin-specific proteases (USP) family functions endoproteolytically to cleave Ub chains from a wide range of protein substrates. USP2a deubiquitinates fatty acid synthase (FASN) which has recently been identified as an emerging oncology target. […] To further visualize and quantitate the effect of compounds on cell proliferation, a colony forming or clonogenic assay was performed in 6-well plates using HCT116 cells. […] The colonies were visualized on the Typhoon imager (GE) using Cy5 detection, and quantitated with the associated software. […]
. […] Protein levels were quantified using ImageJ.
Background: Quantitative high-throughput screening tests each substance at several concentrations.
Regarding `Cc1ccc(S(=O)(=O)Nc2cc(C(F)(F)F)ccc2C(=O)Nc2nc(-c3ccccc3)cs2)cc1`, the Potency is 0.97 µM (active).
